# According to paper PMC7862700, “An all-to-all approach to the identification of sequence-specific readers for epigenetic DNA modifications on cytosine”:
# Key:
# Assay in all cases: DAPPL (digital affinity profiling via proximity ligation, sequencing); 10 mM Tris-HCl pH 7.5, 50 mM NaCl, 1 mM DTT, 4% glycerol, room temperature, 30 min; GST-TFs on glutathione beads, 16-mer random dsDNA library, 0.1% formaldehyde crosslink after washing; high values mean tight binding
# [1] = target: T1, FEV (Homo sapiens, UniProt Q99581 1-238); details: protein: recombinant; tags: N-terminal GST; dsDNA, one strand shown
# T1 sequence: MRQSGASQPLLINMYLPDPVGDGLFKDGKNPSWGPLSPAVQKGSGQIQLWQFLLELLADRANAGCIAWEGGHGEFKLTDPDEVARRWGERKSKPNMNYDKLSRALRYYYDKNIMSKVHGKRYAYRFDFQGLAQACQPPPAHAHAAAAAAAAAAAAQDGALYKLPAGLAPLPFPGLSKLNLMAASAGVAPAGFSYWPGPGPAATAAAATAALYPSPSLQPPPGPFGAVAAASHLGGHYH
# Method in brief: (§1)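 Binding signal is each hexamer's read frequency for a factor divided by its frequency in the tag-only sample. The factors were GST-fused human transcription factors from yeast, captured on glutathione beads, DNA-barcoded and pooled with that sample. Pools were incubated with 200 nmole of a random double-stranded 16-mer DNA library in Tris/NaCl/DTT/glycerol buffer at room temperature for 30 min, then washed, crosslinked with 0.1% formaldehyde, proximity-ligated with BsaI/T4 ligase (1 h, 37 °C), PCR-amplified and sequenced on an Illumina NextSeq500.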
# [2] = target: ETV5 (Homo sapiens, UniProt P41161 1-510); details: protein: recombinant; tags: N-terminal GST; dsDNA, one strand shown
# Method in brief: as §1
# [3] = target: HSF1 (Homo sapiens, UniProt Q00613 1-529); details: protein: recombinant; tags: N-terminal GST; chain copies: 3; dsDNA, one strand shown
# Method in brief: as §1
# [4] = target: T2, SPIC (Homo sapiens, UniProt Q8N5J4 1-248); details: protein: recombinant; tags: N-terminal GST; dsDNA, one strand shown
# T2 sequence: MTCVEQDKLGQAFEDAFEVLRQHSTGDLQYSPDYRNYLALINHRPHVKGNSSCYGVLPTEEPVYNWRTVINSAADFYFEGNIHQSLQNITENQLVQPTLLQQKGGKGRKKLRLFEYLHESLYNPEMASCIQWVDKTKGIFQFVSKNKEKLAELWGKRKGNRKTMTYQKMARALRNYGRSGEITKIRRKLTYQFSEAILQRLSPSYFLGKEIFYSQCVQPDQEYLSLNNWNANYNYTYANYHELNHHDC
# Method in brief: as §1
# [5] = target: ELF4 (Homo sapiens, UniProt Q99607 1-663); details: protein: recombinant; tags: N-terminal GST; dsDNA, one strand shown
# Method in brief: as §1
# [6] = target: T3, ELK4 (Homo sapiens, UniProt P28324-2 1-405); details: protein: recombinant; tags: N-terminal GST; dsDNA, one strand shown
# T3 sequence: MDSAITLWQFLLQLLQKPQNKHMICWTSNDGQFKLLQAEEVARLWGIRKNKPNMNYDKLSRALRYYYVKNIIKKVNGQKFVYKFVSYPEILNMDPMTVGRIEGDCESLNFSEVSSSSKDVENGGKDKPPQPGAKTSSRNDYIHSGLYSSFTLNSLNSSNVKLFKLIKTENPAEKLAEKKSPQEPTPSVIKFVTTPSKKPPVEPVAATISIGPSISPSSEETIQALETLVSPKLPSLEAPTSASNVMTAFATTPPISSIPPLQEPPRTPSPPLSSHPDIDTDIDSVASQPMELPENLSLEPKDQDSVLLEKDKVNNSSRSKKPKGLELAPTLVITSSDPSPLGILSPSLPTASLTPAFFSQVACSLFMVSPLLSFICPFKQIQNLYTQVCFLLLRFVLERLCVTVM
# Method in brief: as §1
# [7] = target: T4, ETV2 (Homo sapiens, UniProt O00321 1-342); details: protein: recombinant; tags: N-terminal GST; dsDNA, one strand shown
# T4 sequence: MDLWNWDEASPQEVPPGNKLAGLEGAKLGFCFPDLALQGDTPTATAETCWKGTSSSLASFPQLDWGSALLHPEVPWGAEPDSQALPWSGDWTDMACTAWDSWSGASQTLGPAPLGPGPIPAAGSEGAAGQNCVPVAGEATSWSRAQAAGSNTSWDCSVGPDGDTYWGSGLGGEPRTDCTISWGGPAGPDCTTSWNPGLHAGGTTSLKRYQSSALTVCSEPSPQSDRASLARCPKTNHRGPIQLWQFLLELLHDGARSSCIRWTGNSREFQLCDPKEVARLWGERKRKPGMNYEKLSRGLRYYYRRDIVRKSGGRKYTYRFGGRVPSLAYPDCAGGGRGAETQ
# Method in brief: as §1
# [8] = target: T5, ELF3 (Homo sapiens, UniProt P78545 1-371); details: protein: recombinant; tags: N-terminal GST; dsDNA, one strand shown
# T5 sequence: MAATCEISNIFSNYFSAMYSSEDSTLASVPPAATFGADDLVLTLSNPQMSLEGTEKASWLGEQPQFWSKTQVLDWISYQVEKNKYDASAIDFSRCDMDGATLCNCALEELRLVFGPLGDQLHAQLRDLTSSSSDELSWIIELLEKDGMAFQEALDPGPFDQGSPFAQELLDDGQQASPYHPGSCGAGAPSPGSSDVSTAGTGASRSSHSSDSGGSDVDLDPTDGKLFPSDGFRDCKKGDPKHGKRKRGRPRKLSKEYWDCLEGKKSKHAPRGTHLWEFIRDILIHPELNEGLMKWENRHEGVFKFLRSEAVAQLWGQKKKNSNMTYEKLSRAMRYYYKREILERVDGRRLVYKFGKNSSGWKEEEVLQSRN
# Method in brief: as §1
# [9] = target: CRX (Homo sapiens, UniProt O43186 1-299); details: protein: recombinant; tags: N-terminal GST; dsDNA, one strand shown
# Method in brief: as §1
# [10] = target: ETV1 (Homo sapiens, UniProt P50549 1-477); details: protein: recombinant; tags: N-terminal GST; dsDNA, one strand shown
# Method in brief: as §1
# [11] = target: T6, ERF (Homo sapiens, UniProt P50548 1-548); details: protein: recombinant; tags: N-terminal GST; dsDNA, one strand shown
# T6 sequence: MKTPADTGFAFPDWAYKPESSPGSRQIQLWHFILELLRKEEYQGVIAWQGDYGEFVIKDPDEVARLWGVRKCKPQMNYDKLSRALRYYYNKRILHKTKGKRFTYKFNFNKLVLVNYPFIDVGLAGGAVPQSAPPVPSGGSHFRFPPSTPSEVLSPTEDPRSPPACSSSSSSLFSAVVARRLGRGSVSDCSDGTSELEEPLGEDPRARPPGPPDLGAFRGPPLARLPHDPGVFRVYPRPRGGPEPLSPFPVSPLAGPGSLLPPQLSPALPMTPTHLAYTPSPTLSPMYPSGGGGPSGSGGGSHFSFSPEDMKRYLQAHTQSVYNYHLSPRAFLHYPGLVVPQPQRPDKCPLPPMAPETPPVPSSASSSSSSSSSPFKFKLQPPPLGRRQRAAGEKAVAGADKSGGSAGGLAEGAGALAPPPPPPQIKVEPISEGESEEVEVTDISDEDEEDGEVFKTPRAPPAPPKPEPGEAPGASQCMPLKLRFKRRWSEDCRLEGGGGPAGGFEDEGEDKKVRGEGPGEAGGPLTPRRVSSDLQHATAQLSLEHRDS
# Method in brief: as §1
# [12] = target: T7, ETV3L (Homo sapiens, UniProt Q6ZN32 1-361); details: protein: recombinant; tags: N-terminal GST; dsDNA, one strand shown
# T7 sequence: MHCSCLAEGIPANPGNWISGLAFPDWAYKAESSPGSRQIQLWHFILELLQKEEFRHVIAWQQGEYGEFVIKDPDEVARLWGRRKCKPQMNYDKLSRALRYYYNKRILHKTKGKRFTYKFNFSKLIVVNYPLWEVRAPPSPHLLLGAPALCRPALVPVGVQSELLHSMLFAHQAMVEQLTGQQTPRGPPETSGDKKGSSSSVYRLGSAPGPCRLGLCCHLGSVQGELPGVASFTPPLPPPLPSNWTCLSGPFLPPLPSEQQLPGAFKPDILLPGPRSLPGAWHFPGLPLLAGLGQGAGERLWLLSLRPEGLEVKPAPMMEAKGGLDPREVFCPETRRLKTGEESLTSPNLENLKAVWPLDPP
# Method in brief: as §1
# [13] = target: T8, ETS2 (Homo sapiens, UniProt P15036 1-469); details: protein: recombinant; tags: N-terminal GST; dsDNA, one strand shown
# T8 sequence: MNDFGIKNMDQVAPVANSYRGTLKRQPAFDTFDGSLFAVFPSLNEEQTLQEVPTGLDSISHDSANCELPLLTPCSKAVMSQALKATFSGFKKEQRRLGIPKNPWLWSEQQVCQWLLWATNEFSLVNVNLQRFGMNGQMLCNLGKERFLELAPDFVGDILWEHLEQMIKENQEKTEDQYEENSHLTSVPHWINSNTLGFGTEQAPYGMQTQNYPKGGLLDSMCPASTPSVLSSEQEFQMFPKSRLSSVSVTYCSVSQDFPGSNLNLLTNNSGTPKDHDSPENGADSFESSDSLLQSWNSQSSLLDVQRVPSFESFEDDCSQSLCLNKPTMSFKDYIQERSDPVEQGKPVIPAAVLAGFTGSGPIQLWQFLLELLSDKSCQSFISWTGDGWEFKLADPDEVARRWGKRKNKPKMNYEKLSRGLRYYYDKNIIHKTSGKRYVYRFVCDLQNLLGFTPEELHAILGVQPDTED
# Method in brief: as §1
# [14] = target: T9, SPDEF (Homo sapiens, UniProt O95238 1-335); details: protein: recombinant; tags: N-terminal GST; dsDNA, one strand shown
# T9 sequence: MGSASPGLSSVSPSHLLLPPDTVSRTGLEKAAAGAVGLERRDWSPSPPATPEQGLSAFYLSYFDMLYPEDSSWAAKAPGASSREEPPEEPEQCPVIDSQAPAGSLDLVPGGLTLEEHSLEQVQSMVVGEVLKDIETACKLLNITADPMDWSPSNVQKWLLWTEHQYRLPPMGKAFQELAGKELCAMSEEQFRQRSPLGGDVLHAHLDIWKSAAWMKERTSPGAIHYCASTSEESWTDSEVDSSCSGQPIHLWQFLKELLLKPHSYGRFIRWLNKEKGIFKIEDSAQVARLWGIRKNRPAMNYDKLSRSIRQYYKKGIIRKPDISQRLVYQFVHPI
# Method in brief: as §1
# [15] = target: T10, ETV7 (Homo sapiens, UniProt Q9Y603 1-341); details: protein: recombinant; tags: N-terminal GST; dsDNA, one strand shown
# T10 sequence: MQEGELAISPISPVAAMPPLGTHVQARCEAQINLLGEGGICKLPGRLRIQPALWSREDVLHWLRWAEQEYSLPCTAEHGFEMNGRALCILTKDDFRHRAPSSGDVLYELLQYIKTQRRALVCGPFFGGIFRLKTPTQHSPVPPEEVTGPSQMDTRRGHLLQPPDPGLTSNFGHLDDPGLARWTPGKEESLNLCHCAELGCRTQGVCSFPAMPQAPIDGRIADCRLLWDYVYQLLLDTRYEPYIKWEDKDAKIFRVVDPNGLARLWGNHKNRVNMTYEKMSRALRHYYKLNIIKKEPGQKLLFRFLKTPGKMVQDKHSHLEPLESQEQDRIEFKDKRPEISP
# Method in brief: as §1
# [16] = target: T11, ELF5 (Homo sapiens, UniProt Q9UKW6-2 1-255); details: protein: recombinant; tags: N-terminal GST; dsDNA, one strand shown
# T11 sequence: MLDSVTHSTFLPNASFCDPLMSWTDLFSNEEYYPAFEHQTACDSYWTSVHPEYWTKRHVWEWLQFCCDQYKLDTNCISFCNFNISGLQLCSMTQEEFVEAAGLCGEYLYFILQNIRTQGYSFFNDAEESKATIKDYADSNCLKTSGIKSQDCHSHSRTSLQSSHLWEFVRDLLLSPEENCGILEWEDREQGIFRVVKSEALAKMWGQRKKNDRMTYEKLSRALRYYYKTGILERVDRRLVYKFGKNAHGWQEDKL
# Method in brief: as §1
# [17] = target: T12, ETV3 (Homo sapiens, UniProt P41162-2 1-143); details: protein: recombinant; tags: N-terminal GST; dsDNA, one strand shown
# T12 sequence: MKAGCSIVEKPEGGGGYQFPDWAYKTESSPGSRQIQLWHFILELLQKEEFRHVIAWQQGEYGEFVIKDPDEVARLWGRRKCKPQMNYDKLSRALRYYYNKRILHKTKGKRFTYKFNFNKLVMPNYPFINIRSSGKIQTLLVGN
# Method in brief: as §1
# [18] = target: ETV6 (Homo sapiens, UniProt P41212 1-452); details: protein: recombinant; tags: N-terminal GST; dsDNA, one strand shown
# Method in brief: as §1
# Sequence of ETV6 (P41212 whole entry): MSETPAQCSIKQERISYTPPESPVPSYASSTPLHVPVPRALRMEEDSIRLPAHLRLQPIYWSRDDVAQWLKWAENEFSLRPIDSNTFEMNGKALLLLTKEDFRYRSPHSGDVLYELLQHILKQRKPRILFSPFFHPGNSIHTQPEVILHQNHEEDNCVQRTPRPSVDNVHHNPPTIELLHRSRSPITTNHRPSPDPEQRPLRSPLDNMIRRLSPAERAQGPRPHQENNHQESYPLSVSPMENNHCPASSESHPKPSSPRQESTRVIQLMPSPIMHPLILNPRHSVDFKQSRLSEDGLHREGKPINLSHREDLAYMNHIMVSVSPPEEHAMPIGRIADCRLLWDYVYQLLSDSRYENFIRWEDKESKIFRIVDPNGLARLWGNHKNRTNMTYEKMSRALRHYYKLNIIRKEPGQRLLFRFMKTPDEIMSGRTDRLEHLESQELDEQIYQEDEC
# Sequence of ELF4 (Q99607 whole entry): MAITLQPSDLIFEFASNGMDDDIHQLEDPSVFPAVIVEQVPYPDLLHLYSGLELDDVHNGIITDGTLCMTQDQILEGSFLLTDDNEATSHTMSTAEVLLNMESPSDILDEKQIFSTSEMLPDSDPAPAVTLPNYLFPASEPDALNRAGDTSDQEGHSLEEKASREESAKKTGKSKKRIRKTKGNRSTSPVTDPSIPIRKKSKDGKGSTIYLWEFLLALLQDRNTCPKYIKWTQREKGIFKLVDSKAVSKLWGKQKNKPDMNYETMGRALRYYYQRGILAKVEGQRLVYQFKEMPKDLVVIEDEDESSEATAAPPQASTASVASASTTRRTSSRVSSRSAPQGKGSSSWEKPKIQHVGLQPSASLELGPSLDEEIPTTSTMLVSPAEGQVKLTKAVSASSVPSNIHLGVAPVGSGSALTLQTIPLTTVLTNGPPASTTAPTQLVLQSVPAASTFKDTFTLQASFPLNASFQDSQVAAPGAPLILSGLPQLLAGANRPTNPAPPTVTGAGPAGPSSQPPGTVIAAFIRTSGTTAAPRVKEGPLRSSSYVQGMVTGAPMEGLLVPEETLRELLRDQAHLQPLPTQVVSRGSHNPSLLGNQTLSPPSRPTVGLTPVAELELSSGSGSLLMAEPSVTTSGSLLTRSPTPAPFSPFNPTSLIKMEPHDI
# Sequence of ETV5 (P41161 whole entry): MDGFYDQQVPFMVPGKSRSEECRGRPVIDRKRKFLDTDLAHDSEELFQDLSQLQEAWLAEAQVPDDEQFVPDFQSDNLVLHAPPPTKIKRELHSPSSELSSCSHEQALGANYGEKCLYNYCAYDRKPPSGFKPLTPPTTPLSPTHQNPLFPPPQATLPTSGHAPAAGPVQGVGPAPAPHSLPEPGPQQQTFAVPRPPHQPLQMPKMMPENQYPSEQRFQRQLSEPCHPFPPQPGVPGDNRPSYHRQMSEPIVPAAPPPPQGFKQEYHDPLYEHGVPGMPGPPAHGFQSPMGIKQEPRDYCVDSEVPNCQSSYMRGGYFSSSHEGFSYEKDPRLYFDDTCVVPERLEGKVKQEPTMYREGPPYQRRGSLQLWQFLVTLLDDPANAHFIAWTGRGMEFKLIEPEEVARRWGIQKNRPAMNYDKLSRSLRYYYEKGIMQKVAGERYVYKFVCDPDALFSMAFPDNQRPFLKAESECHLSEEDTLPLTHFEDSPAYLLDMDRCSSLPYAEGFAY
# Sequence of ETV1 (P50549 whole entry): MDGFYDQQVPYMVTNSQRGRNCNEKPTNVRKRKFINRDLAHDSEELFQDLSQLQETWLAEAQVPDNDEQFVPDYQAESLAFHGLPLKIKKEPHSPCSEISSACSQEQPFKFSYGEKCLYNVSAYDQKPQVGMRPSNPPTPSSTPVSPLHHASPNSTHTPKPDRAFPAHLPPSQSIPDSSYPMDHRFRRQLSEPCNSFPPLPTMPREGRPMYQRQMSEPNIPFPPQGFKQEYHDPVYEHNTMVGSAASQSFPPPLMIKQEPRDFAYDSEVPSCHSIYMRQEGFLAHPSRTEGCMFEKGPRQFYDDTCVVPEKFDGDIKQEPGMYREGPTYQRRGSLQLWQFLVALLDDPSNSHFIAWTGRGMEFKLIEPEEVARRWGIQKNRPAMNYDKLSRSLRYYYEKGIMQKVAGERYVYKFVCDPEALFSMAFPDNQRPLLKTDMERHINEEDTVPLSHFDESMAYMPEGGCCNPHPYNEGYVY
# Sequence of CRX (O43186 whole entry): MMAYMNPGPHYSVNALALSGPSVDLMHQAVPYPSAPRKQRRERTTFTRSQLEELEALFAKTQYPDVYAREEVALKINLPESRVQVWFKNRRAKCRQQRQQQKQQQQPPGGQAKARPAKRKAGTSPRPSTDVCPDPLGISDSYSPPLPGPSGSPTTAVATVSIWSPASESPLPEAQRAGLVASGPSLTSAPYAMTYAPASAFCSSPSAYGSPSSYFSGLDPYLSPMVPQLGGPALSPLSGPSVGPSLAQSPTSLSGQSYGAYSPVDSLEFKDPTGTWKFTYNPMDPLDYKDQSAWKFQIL
# Sequence of HSF1 (Q00613 whole entry): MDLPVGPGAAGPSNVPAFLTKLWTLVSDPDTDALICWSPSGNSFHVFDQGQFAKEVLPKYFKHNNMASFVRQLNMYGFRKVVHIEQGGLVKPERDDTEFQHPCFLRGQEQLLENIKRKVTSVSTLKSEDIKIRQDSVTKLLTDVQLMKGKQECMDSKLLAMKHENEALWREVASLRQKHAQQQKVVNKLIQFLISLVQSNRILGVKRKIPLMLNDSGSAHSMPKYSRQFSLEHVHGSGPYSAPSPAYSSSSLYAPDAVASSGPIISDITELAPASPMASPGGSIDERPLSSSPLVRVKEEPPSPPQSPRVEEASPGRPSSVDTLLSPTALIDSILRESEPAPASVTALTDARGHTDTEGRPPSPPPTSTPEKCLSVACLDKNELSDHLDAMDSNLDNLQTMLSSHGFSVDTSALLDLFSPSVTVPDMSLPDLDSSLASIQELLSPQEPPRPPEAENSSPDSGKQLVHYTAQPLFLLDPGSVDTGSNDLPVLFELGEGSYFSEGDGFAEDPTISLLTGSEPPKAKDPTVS
sequence,measurement,setting,value
CCATAT,binding signal,[1],"1.24 fold enrichment (6-mer frequency, TF over GST control)"
same,binding signal,[2],"1.24 fold enrichment (6-mer frequency, TF over GST control)"
same,binding signal,[3],"1.12 fold enrichment (6-mer frequency, TF over GST control)"
same,binding signal,[4],"1.31 fold enrichment (6-mer frequency, TF over GST control)"
same,binding signal,[5],"1.17 fold enrichment (6-mer frequency, TF over GST control)"
same,binding signal,[6],"1.13 fold enrichment (6-mer frequency, TF over GST control)"
same,binding signal,[7],"1.29 fold enrichment (6-mer frequency, TF over GST control)"
same,binding signal,[8],"1.37 fold enrichment (6-mer frequency, TF over GST control)"
same,binding signal,[9],"1.09 fold enrichment (6-mer frequency, TF over GST control)"
same,binding signal,[10],"1.2 fold enrichment (6-mer frequency, TF over GST control)"
same,binding signal,[11],"1.23 fold enrichment (6-mer frequency, TF over GST control)"
same,binding signal,[12],"1.27 fold enrichment (6-mer frequency, TF over GST control)"
same,binding signal,[13],"1.22 fold enrichment (6-mer frequency, TF over GST control)"
same,binding signal,[14],"1.33 fold enrichment (6-mer frequency, TF over GST control)"
same,binding signal,[15],"1.16 fold enrichment (6-mer frequency, TF over GST control)"
same,binding signal,[16],"1.24 fold enrichment (6-mer frequency, TF over GST control)"
same,binding signal,[17],"1.19 fold enrichment (6-mer frequency, TF over GST control)"
same,binding signal,[18],"1.15 fold enrichment (6-mer frequency, TF over GST control)"
